Where “and” joins values, the source holds several entries; their conditions need not be identical. Identical values can stand only once. Compounds without any hit were thinned out: in the full panel of roughly 83,000, 20% have a hit.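 Testing used 96-well plates and a 48-hour single-concentration exposure. Example: -40 means 40% of the starting cells died.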 A number with no mark means an inactive call. Calls of active or inactive are those of the source. The calls were made as follows: active = growth percent below 10; inactive = the rest.

The experiment concerns MDA-MB-468 breast. The experiment can be described thus: NCI-60 one-dose screen, 48 h (100 = growth as untreated, 0 = no growth, -100 = all killed). Conditions: 10 µM unless noted.
Take `COc1cc(C2C=C(C)N=C3SC=NN32)cc(OC)c1OC` (stereo not given): the growth was 102%.
For `O=C(Nc1ccc(Cl)cc1)N1NC(c2ccc(Cl)cc2)C=C1c1ccccc1` (stereo not given), the growth was 98.3%.
`CNC(=O)c1cc(Oc2ccc3c(c2)sc2nc(-c4ccc(NC(=O)Nc5ccc(Cl)c(C(F)(F)F)c5)cc4)cn23)ccn1`: the growth was 93.9%.
`C/C(=C\c1ccc(OCC(=O)O)c(Cl)c1Cl)[N+](=O)[O-]`: the growth was 119%.
Turning to `CC(C)=CC[C@@H]1CC2(CC=C(C)C)C(=O)C(OC3(C(=O)c4ccccc4)C(=O)C4(CC=C(C)C)C[C@@H](CC=C(C)C)C(C)(C)C(CC=C(C)C)(C4=O)C3=O)(C(=O)c3ccccc3)C(=O)C(CC=C(C)C)(C2=O)C1(C)C` (stereo not given in full), the growth was -6.87% (active).
On to `C=C(C)[C@@H]1CC[C@]2(CN)CC[C@]3(C)[C@H](CC[C@@H]4[C@@]5(C)CCC(N)[C@@](C)(CO)[C@@H]5CC[C@]43C)[C@@H]12` (stereo not given in full), for which the growth was -86.6% (active).
Turning to `O=C(Nc1ccc(Cl)cc1F)c1cc(F)ccc1O`, the growth is 3.61% (active).
With `CCCCCCCCCCCCCCCCCC1=NCCN1CCOC1=C(Cl)C(=O)c2ccccc2C1=O`, the growth was -50.1% (active).
The result for `C=C(C)[C@@H]1CC[C@]2(COCCC#N)CC[C@]3(C)[C@H](CC[C@@H]4[C@@](C)(CCCNCCC#N)[C@H](C(=C)C)CC[C@]43C)[C@@H]12` reads 16.3% [100 µM].
As to `O=C(Nc1ccc(-n2cc(-c3ccncc3)c(-c3ccc(O)c(Cl)c3)n2)cc1)c1ccc(Cl)c(C(F)(F)F)c1`, the growth was 27.5%.
For `O=C(CSc1nnc(-c2cccs2)n1-c1ccccc1)Nc1ccccc1`, the growth is 49.1%.
The result for `O=C(Nc1ccc(OS(=O)(=O)c2ccc(F)cc2)cc1)C1CCCCCC1` reads 102%; that for `N=C1C=C(N)C(=O)c2ccccc21`, -85.6% (active); that for `O=C1c2ccccc2C(=O)c2c1ccc(C(=O)O)c2[N+](=O)[O-]`, 119%.
`CCOC(=O)NC(N)=O`: the growth is 105% and 98.7%.
For the compound `CC1(C)c2[nH]c3ccccc3c2C[C@]2(C)[C@H]3C(=O)C=C4[C@@H]5C[C@@](C)(C(N)=O)CC[C@]5(C)CC[C@@]4(C)[C@]3(C)CC[C@@H]12`, the growth was 56.4%.
Take `CCCCCOc1ccc(/C=N/Nc2cc(C)nc3ccc(Br)cc23)cc1`: the growth is -15.1% (active).
Regarding `COc1ccc(/C(C)=C(\c2ccc(Cl)cc2)c2ccc(OCCN3CCCC3)cc2)cc1F`, the growth was 37.5%.
On to `COc1cccc(-c2nc3sccn3c2-c2ccnc(NCCNS(=O)(=O)c3ccccc3)c2)c1`, for which the growth is 16.2%.
In the case of `N#Cc1c(-c2cccs2)cc(-c2cnccn2)nc1SCC(=O)Nc1ccc(Br)cc1`, the growth is 81.1%.
For `CCCc1nn2c(CCC(=O)c3nc4ccc([N+](=O)[O-])cc4[nH]3)nnc2s1`, the growth is 114%.
The result for `Cc1cn(-c2cc(F)cc(NC(=O)c3ccc(C)c(Nc4nccc(-c5cccnc5)n4)c3)c2)cn1` reads -63.4% (active).
In the case of `CN1CCN(Cc2ccc(NC(=O)c3cncc(C#Cc4cnc5cccnn45)c3)cc2C(F)(F)F)CC1`, the growth was 37.8%.
The result for `Cc1nn(-c2ccc(Cl)cc2)c(=O)n1CCn1cnc2ccccc21` reads 117%; that for `COc1ccc(C2c3ccc4ccccc4c3Oc3ncn(CCCn4ccnc4)c(=N)c32)cc1OC` (stereo not given), 47.5%; that for `O=C(Nn1c2c(sc1=NC1CC1)C(=O)c1ccccc1C2=O)c1cc2ccc1CCc1ccc(cc1)CC2`, 32.4%.
For `COc1ccc(-c2cc(-c3cccc4ccccc34)n3c(n2)nc2ccccc23)cc1OC`, the growth is 63.2%.
Turning to `NC/C(=C/F)COc1ccc2nc(NCc3cccnc3)oc2c1`, the growth was 107%.
The result for `Cc1ccccc1NC(=O)c1cc2ccccc2cc1O` reads 79.5%.
As to `CCN1Cc2c(/C=C/c3ccccc3)nc3ccc(OC)cc3c2N(c2cccc(Cl)c2)C1`, the growth is 48.3%.
For the compound `C=C(CO)[C@@H]1CC[C@]2(COC3CCCCO3)CC[C@]3(C)[C@H](CC[C@@H]4[C@@]5(C)C=C(C=O)C(=O)C(C)(C)[C@@H]5CC[C@]43C)[C@@H]12` (stereo not given in full), the growth was -75.4% (active).
For the compound `CC(=O)Nc1ccc(NC(C)=O)c2c1C(=O)c1ccccc1C2=O`, the growth was 107%.
The value for `CC(=O)NC1C(O[C@H]2C[C@H]3[C@@H]4CC=C5C[C@@H](O)CC[C@]5(C)[C@H]4CC[C@]3(C)[C@H]2[C@H](C)C(=O)CCC(C)C)OCC(O)C1O` (stereo not given in full) was 51.6%; that for `N=C(N)c1ccc(-c2ccc(-c3ccc(F)cc3)o2)o1` was 5.37% (active); that for `NC(=O)N1N=C(c2cc3ccccc3oc2=O)CC1c1cn(-c2ccccc2)nc1-c1ccc(Cl)cc1` (stereo not given) was 36.9%.
The value for `COc1ccc(C(=O)/C=C/c2cc(C(=O)c3cc(OC)c(OC)c(OC)c3)ccc2OC)cc1` was 47.2%; that for `S=C(c1ccc2c(c1)OCO2)N1CCN(c2ccccc2Cl)CC1` was 80.8%; that for `CCCNC(=S)N/N=C(\C)c1ccccn1` was -26.3% (active).
For `COc1cc(-c2cc3cnccc3c3nc(N)c4ccncc4c23)cc(OC)c1OC`, the growth is 8.5% (active).
Turning to `C=CC(=O)Nc1cccc(Oc2nccc(Nc3nnc(-c4ccc(Br)cc4)s3)n2)c1`, the growth is 114%.

Source of the values: PubChem BioAssay (NCI).
